15-hLO-2 inh: qHTS Assay for Inhibitors of 15-hLO-2 (15-human lipoxygenase 2) | purified 15hLO-2, xylenol orange hydroperoxide absorbance | Potency, µM (titrated, usually from 57.1 µM), for the others: at the top dose activity change, negative = inhibition, most hits filed as inhibitors | 110,000 tested, 0.56% active | AID 881, 2007; note: nearly all actives have a fitted effect of over 60% in size
Target sequence (O15296 whole entry, looked up): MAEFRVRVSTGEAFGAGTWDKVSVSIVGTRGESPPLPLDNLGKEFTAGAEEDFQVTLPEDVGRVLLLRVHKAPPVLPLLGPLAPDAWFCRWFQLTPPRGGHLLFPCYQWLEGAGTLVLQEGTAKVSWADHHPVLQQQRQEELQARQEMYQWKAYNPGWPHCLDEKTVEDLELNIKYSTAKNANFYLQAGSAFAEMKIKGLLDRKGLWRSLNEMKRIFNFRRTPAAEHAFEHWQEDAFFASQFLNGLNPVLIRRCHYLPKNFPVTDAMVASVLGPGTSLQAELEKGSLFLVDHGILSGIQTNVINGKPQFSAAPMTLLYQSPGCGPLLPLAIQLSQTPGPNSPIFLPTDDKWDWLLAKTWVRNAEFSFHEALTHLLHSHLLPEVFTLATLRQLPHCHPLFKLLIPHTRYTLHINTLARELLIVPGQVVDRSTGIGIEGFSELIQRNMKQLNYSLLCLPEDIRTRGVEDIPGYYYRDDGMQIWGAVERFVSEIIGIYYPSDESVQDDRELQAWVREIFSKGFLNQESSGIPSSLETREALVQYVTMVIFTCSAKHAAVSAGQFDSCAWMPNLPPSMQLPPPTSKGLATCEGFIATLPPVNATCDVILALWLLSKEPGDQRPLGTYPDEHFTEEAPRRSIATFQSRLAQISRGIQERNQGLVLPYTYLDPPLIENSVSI
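Purified human 15hLO-2 (50 nM final) preincubated with compounds 15 min at room temperature in 25 mM Hepes pH 7.5, 0.01% Triton X-100, then 45 uM arachidonic acid added for 90 min; hydroperoxide detected via ferrous/xylenol orange, 573/405 nm absorbance ratio.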
ALOX12 inhib: qHTS Assay for Inhibitors of 12-hLO (12-human lipoxygenase); Polyunsaturated fatty acid lipoxygenase ALOX12 (Homo sapiens), P18054; purified 12-hLO, xylenol orange hydroperoxide absorbance; Potency, µM (doses to about 57.1 µM), for inactives: top-dose activity change, negative = inhibition, usual class: inhibitors; 150,000 tested, 0.12% active; AID 1452, 2008; note: nearly all actives have a fitted effect of over 55% in size
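Purified human 12hLO (150 nM), preincubated 15 min with compound, then 40 uM arachidonic acid for 30 min, room temperature, Hepes pH 7.0 with 0.01% Triton X-100. Hydroperoxide detected by ferrous iron/xylenol orange; 573/405 nm absorbance ratio gives reaction progress.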
* = called active by the depositor; u = inconclusive; x = no result shown; [ ] = another dose, or the depositor's remark. The sample as a whole holds a higher share of hits than the screen did. Calls come from the whole dose curve; as a rule, active = well fitted curve in the direction sought with a large enough effect; inconclusive = small, poorly fitted or top-dose-only effect, or another doubt; inactive = no such curve, though single readings can be large; an effect the other way counts as inactive or inconclusive. % is set by controls: 0 for no effect and ±100 for the full control effect; potency is the fitted concentration of half-maximal effect.

SMILES	15-hLO-2 inh	ALOX12 inhib
O=C(O)Cn1nc2ccccc2n1	5%	4%
O=C(Nc1ccc(N2CCCC2)cc1)C(Cl)c1ccccc1 (stereo not given)	13µM*	-10%
Oc1cc(CN2COc3ccccc32)c(O)cc1CNC1CCCCC1	3.2µM*	10%[11.4 µM]
CC(C)c1ccc(O)c(N)c1	5µM*	u
O=C(Nc1ccc(NC(=O)C23CC4CC(CC(C4)C2)C3)cc1)c1cc(F)c(F)cc1Cl	x	3%
CCn1ccc(C(=O)Nc2ccc(N(C)C(C)=O)cc2)n1	1%	5%
CC1CCC(C(C)C)C2=C1C(C#N)(C#N)C(C#N)(C#N)C(c1ccccc1)N2 (stereo not given)	10µM*	-28%
CCCCn1ccnc1C(=O)c1cccc(S(=O)(=O)N2CC(C)CC(C)C2)c1 (stereo not given)	9%	3%
CC(C)(C)n1nnnc1C(c1ccccn1)N(Cc1ccccc1)Cc1ccc(Cl)cc1 (stereo not given)	4%	-11%
Nc1ccc(O)cc1C(=O)OCC(=O)c1ccc(C2CCCCC2)cc1	x	-6%
Cc1ccc(S(=O)(=O)n2cnc3cc([N+](=O)[O-])ccc32)c(C)c1	x	0%
Cc1cccc(OCCCCc2c(C)n[nH]c2C)c1	26%	4%
COc1cccc(C(=O)Nc2ccc(C)cc2)c1	-1%	2%
O=C(COC(=O)c1ccccc1C(=O)c1ccc(Cl)cc1)NCCc1ccccc1	x	-2%
CCC(C)[C@H](NC(=O)OC(C)(C)C)C(=O)N/N=C/c1ccc2nccnc2c1 (stereo not given in full)	-3%	0%
Cc1ccc(NC(=O)c2ccc(Cl)c(N3C(=O)C=CC3=O)c2)cc1	0.32µM*	u
C/C=C/c1ccc(O)c(OC)c1	-18%	-1%
O=C1OC(c2ccccc2)c2ccccc21 (stereo not given)	x	-2%
COC(=O)c1ccc(O)cc1	-6%[0.0915 µM]	1%[0.00818 µM]
O=C(CC1=NCCNC(c2ccccc2)C1)c1ccccc1O (stereo not given)	55%	u
c1ccc2c(c1)Sc1ccccc1-n1cnnc1-2	x	-1%
CC(C)OC(=O)CN1C(=O)S/C(=C/c2ccc(N3CCCCC3)o2)C1=O	13µM*	-8%
COc1ccc(-c2nc3c(c4c2C[C@H](c2ccccc2)OC4)CN(S(=O)(=O)c2ccc(NC(C)=O)cc2)CC3)c(C)c1	x	-2%[11.4 µM]
COc1ccc(/C=C/C(=O)NC(=S)NCCc2ccc(OC)c(OC)c2)cc1	-29%	2%
S=C(Nc1ccc(Br)cc1)NC1CCCC1	x	-4%
SMILES	15-hLO-2 inh	ALOX12 inhib
CC(C)Cc1cc(C(=O)Nc2cc(Cl)ccc2Cl)no1	-17%	1%
COC(=O)c1cccc(NC(=O)c2cc3sccc3n2C)c1	5%	1%
CCCOC(=O)c1cc(-c2ccc(C=O)o2)ccc1Cl	x	0%
CC(=O)c1sc2nc(-c3cccs3)ccc2c1N	u	-23%
CCCC(=O)NC(=S)Nc1ccccc1OC	-15%	-17%
COc1ccccc1NC(=S)NC(=O)CCCOc1ccc(Cl)cc1Cl	20µM*	u
CCc1nnc(NS(=O)(=O)c2ccc(NC(=S)NC(=O)/C=C/c3ccc(OC)cc3)cc2)s1	x	-2%
COc1ccc(OC)c(NC(=O)NC2(C(F)(F)F)Oc3ccccc3O2)c1	10µM*	-11%
COc1ccccc1-n1c(=O)oc2ccc(Cl)cc2c1=O	-7%	-5%
COc1ccc(N2C(=O)CC(Nc3ccc(N4CCOCC4)cc3)C2=O)c(OC)c1 (stereo not given)	32µM*	-29%
COc1cc(OC)c(C2CC(=O)N3CN(c4ccccc4C)CSC3=C2C#N)cc1OC (stereo not given)	u	-11%
CS(=O)(=O)N1CCN(c2ccc(NC(=O)C(c3ccccc3)c3ccccc3)cc2)CC1	x	-3%
O=C(NCCc1ccccc1)c1ccncc1	12%	-8%
CCOC(=O)c1cc(-c2ccccc2)sc1NC(=S)Nc1cc(C)ccn1	10µM*	0%
Cc1ccccc1CNC1CCCCC1	x	-2%
C=CCN1c2ccccc2[C@]23C[C@@H](C(=O)OC)N(C(=O)OCC)C2=NC(C(=O)OC)=C(C(=O)OC)[C@H]13	x	0%[11.4 µM]
COc1cc(/C=C2\SC(=Nc3ccccc3)N(CCc3c[nH]c4ccccc34)C2=O)ccc1OC(C)C(=O)O (stereo not given)	x	-2%
CCc1ccccc1N1CSC2=C(C#N)C(c3ccccc3F)CC(=O)N2C1 (stereo not given)	10µM*	u
CC(C)C(=O)NC(c1ccco1)c1ccc2cccnc2c1O (stereo not given)	29%	10µM*
CC(=O)N1CCN(c2ccc(NCc3cccs3)cc2)CC1	25µM*	u
CCN(CC)C(=O)CSc1nc(O)cc(=O)n1-c1ccccc1OC	-1%	-8%
COc1cc(Sc2ccc(C)cc2)c(OC)cc1N	10µM*	-13%
Cc1ccccc1OCCCN1C(=O)C(=O)c2cccc(C)c21	25µM*	u
O=C1NC(=S)S/C1=C/c1ccc(N2CCOCC2)o1	x	-28%
O=S(=O)(c1ccc2oc3ccccc3c2c1)N1CCOCC1	2%	7%
SMILES	15-hLO-2 inh	ALOX12 inhib
Cc1cc2nccc(-c3ccco3)n2n1	x	-4%
O=c1c2ccccc2sn1-c1cc(S(=O)(=O)N2CCOCC2)ccc1N1CCCC1	1µM*	0.5µM*
O=C(OCC(=O)N1CCN(C(=O)c2ccco2)CC1)c1cc(-c2ccc(Cl)c(Cl)c2Cl)nc2ccccc12	-8%	4%
CCOC(=O)c1cc(-c2ccccc2)sc1NC(=O)C(C)(C)C	4%	3%
COc1ccc2ccccc2c1C1CC(=O)N2CN(C3CCCCC3)CSC2=C1C#N (stereo not given)	u	-22%
COc1ccc(C(=O)N/N=C/c2cc3ccccc3[nH]c2=S)cc1	u	18µM*
O=C(CN(C(=O)CNS(=O)(=O)c1ccccc1)C1CCCC1)NCC1CCCO1 (stereo not given)	-5%	3%
CC(NC(=O)/C(C#N)=C/c1ccc(Cl)c([N+](=O)[O-])c1)c1ccccc1 (stereo not given)	x	-25%
O=c1c(Cl)c(N2CCN(c3ccc(F)cc3)CC2)cnn1-c1nc2ccccc2s1	x	-3%
CC(=O)NC(=S)Nc1ccc(NC(=O)c2cccs2)cc1	x	-1%
O=c1c2ccccc2sn1-c1cc(S(=O)(=O)N2CCOCC2)ccc1N1CCOCC1	0.5µM*	2.2µM*
N=C1Sc2ccccc2C2=NCCCN12	13µM*	u
COc1cc(-c2ccc(N=Nc3ccc4c(S(=O)(=O)O)cc(S(=O)(=O)O)c(N)c4c3O)c(OC)c2)ccc1N=Nc1ccc2c(S(=O)(=O)O)cc(S(=O)(=O)O)c(N)c2c1O	25µM*	-6%
C=CCOC(=O)c1cc(-c2ccc(/C=C3\C(=O)NC(=O)C(C#N)=C3C)o2)ccc1Cl	13µM*	-16%
CC1CC(C)CN(S(=O)(=O)c2ccc(NC(=O)C3COc4ccccc4O3)cc2)C1 (stereo not given)	x	-4%
CC(C)c1ccc(CN(C(=O)C2COc3ccccc3O2)C2CCS(=O)(=O)C2)cc1 (stereo not given)	-4%	-12%
Cc1ccc(NC2CC(=O)N(c3ccc(N4CCCCC4)cc3)C2=O)cc1 (stereo not given)	-30%	-11%
O=C(NC(=S)Nc1ccc(S(=O)(=O)NC2CCCCC2)cc1)c1cccs1	x	5µM*
O=C(O)c1cc(S(=O)(=O)N2CCOCC2)ccc1N1CCOCC1	-2%	-2%
CCOC(=O)CSc1nnc(Cn2c(=O)sc3ccccc32)n1-c1ccccc1C	x	5%
O=C1N/C(=N/Nc2ccccc2)S/C1=C\c1ccccc1	3.2µM*	u
S=C(Nc1ccc(Oc2ccccc2)cc1)NC1CCCC1	x	14µM*
